Read-out in experiment [1]: TIMP metallopeptidase inhibitor 1 (TIMP1), TIMP1 (gene 7076)
Kind of experiment: BSK_hDFCGF_TIMP1: BioMAP Diversity Plus: hDFCGF Assay for TIMP metallopeptidase inhibitor 1 (TIMP1) Biomarker Activity (AID 2283062). The settings on record: primary human foreskin fibroblasts; actives raise or lower the signal. The method, boiled down: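 Fibroblasts from human foreskin are treated with test chemical and harvested at 24 h. TIMP-1 is quantified by ELISA, and gain or loss of signal is scored against DMSO.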

Read-out in experiment [2]: Monokine induced gamma interferon (MIG), CXCL9 (gene 4283)
Kind of experiment: BSK_hDFCGF_MIG: BioMAP Diversity Plus: hDFCGF Assay for Monokine induced gamma interferon (MIG) Biomarker Activity (AID 2283063). The settings on record: primary human foreskin fibroblasts; actives raise or lower the signal. In a few lines: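 MIG signal, determined by ELISA, reflects 24 h chemical exposure of human skin primary fibroblasts. DMSO serves as negative control and baseline.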

Read-out in experiment [3]: Plasminogen activator inhibitor-1 (PAI1), SERPINE1 (gene 5054)
Kind of experiment: BSK_hDFCGF_PAI1: BioMAP Diversity Plus: hDFCGF Assay for Plasminogen activator inhibitor-1 (PAI1) Biomarker Activity (AID 2283066). The settings on record: primary human foreskin fibroblasts; actives raise or lower the signal. In a few lines:
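PAI-1 levels in human dermal foreskin fibroblasts were quantified by ELISA 24 h after dosing, with gain or loss analysed against DMSO. Overt cytotoxicity was checked by sulforhodamine B total-protein staining in parallel cultures.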

Read-out in experiment [4]: Intercellular Adhesion Molecule 1 (ICAM1), ICAM1 (gene 3383)
Kind of experiment: BSK_KF3CT_ICAM1: BioMAP Diversity Plus: KF3CT Assay for Intercellular Adhesion Molecule 1 (ICAM1) Biomarker Activity (AID 2283067). To be noted: primary human keratinocytes with fibroblasts; actives raise or lower the signal. In a few lines: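 Dose the keratinocyte/fibroblast co-culture, wait 24 h, measure ICAM-1 by ELISA, then fit increases or decreases against DMSO. Cytotoxicity is checked in parallel cultures by SRB total-protein staining.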

Experiment [5] can be described thus: BSK_KF3CT_SRB: Viability Assessment in the BioMAP Diversity Plus: KF3CT Assay (AID 2283069). The settings on record: primary human keratinocytes with fibroblasts. The method, boiled down:
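Cytotoxicity was gauged by SRB staining (0.1% SRB, 10% TCA fixation, 560 nm) of parallel cultures at 24 h. The cells were primary human skin keratinocytes co-cultured with fibroblasts, and activity was fitted in both directions against DMSO.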

Read-out in experiment [6]: Interleukin-1 alpha (IL1a), IL1A (gene 3552)
Put plainly: BSK_KF3CT_IL1a: BioMAP Diversity Plus: KF3CT Assay for Interleukin-1 alpha (IL1a) Biomarker Activity (AID 2283070). The settings on record: primary human keratinocytes with fibroblasts; actives raise or lower the signal. The method, boiled down:
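IL-1a was detected by ELISA 24 h after chemical treatment of a co-culture of human skin keratinocytes and foreskin fibroblasts. Gain or loss of signal was fitted against the DMSO baseline.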

Read-out in experiment [7]: Transforming growth factor beta 1 (TGFb1), TGFB1 (gene 7040)
Put plainly: BSK_KF3CT_TGFb1: BioMAP Diversity Plus: KF3CT Assay for Transforming growth factor beta 1 (TGFb1) Biomarker Activity (AID 2283072). To be noted: primary human keratinocytes with fibroblasts; actives raise or lower the signal. The method, boiled down:
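ELISA quantifies TGF-b1 at 24 h post-dose in a primary human skin co-culture of keratinocytes and fibroblasts, with gain or loss judged against DMSO. Parallel SRB total-protein staining flags overt cytotoxicity.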

Read-out in experiment [8]: C-C motif chemokine 2 (Homo sapiens) (UniProt P13500)
Kind of experiment: BSK_KF3CT_MCP1: BioMAP Diversity Plus: KF3CT Assay for Monocyte Chemoattractant Protein 1 (MCP1/CCL2) Biomarker Activity (AID 2283073). To be noted: primary human keratinocytes with fibroblasts; actives raise or lower the signal. In a few lines:
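Keratinocytes and foreskin fibroblasts were co-cultured, dosed with chemical, and sampled 24 h later. MCP-1 was quantified by ELISA, and the endpoint was analyzed with bidirectional fitting using DMSO as negative control.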

Read-out in experiment [9]: Matrix Metallopeptidase 9 (MMP9), MMP9 (gene 4318)
Put plainly: BSK_KF3CT_MMP9: BioMAP Diversity Plus: KF3CT Assay for Matrix Metallopeptidase 9 (MMP9) Biomarker Activity (AID 2283074).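 As to AC50: MMP9 protein level quantified by ELISA in the co-culture.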 To be noted: primary human keratinocytes with fibroblasts; actives raise or lower the signal. The method, boiled down: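 MMP-9 quantified by ELISA after 24 h chemical treatment of primary human skin keratinocyte/fibroblast co-cultures; gain or loss fitted against DMSO, with parallel SRB staining (0.1% SRB, 560 nm) for overt cytotoxicity.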

Read-out in experiment [10]: urokinase plasminogen activator (uPA), PLAU (gene 5328)
Put plainly: BSK_KF3CT_uPA: BioMAP Diversity Plus: KF3CT Assay for urokinase plasminogen activator (uPA) Biomarker Activity (AID 2283075). The settings on record: primary human keratinocytes with fibroblasts; actives raise or lower the signal. The method, boiled down:
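ELISA read-out of uPA 24 h after dosing human skin keratinocytes co-cultured with foreskin fibroblasts. Signal change fitted both ways relative to DMSO; sulforhodamine B on parallel cultures marks overt cytotoxicity.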

Read-out in a further experiment: CD40, CD40 (gene 958)
Put plainly: BSK_LPS_CD40: BioMAP Diversity Plus: LPS Assay for CD40 Biomarker Activity (AID 2283076). To be noted: primary human HUVEC with PBMC; actives raise or lower the signal. The method, boiled down:
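CD40 signal, measured by ELISA, is fitted in both directions relative to DMSO vehicle. The system is an LPS-driven human vascular primary co-culture of endothelial cells and PBMC, sampled 24 h after compound addition.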

Read-out in experiment [11]: Interleukin-8 (IL8), CXCL8 (gene 3576)
Kind of experiment: BSK_LPS_IL8: BioMAP Diversity Plus: LPS Assay for Interleukin-8 (IL8) Biomarker Activity (AID 2283078). To be noted: primary human HUVEC with PBMC; actives raise or lower the signal. In a few lines: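 Endothelial cells and PBMC from human donors are co-cultured, treated with chemicals and LPS, then assayed for IL-8 by ELISA after 24 h. Parallel SRB staining (0.1% SRB after 10% TCA fixation, 560 nm) flags cytotoxicity.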

A short description of experiment [12]: BSK_LPS_SRB: Viability Assessment in the BioMAP Diversity Plus: LPS Assay (AID 2283079).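 Also: total protein by sulforhodamine B absorbance as a cytotoxicity measure; measured one day after compound addition; fitted in both directions against DMSO so loss or gain of signal counts.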 To be noted: primary human HUVEC with PBMC. The method, boiled down: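 Overt cytotoxicity was gauged by sulforhodamine B total-protein staining in a primary human vascular endothelial and mononuclear cell co-culture 24 h post-dosing. Activity was fitted in both directions relative to DMSO.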

Read-out in experiment [13]: Interleukin-1 alpha (IL1a), IL1A (gene 3552)
Kind of experiment: BSK_LPS_IL1a: BioMAP Diversity Plus: LPS Assay for Interleukin-1 alpha (IL1a) Biomarker Activity (AID 2283080). The settings on record: primary human HUVEC with PBMC; actives raise or lower the signal. The method, boiled down: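 Measured: IL-1 alpha via ELISA at 24 h in LPS-activated human umbilical vein endothelium–PBMC co-culture. Baseline: DMSO, bidirectional fitting.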

Read-out in experiment [14]: Monocyte Chemoattractant Protein-1 (MCP1), CCL2 (gene 6347)
Put plainly: BSK_LPS_MCP1: BioMAP Diversity Plus: LPS Assay for Monocyte Chemoattractant Protein-1 (MCP1) Biomarker Activity (AID 2283081).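 As to AC50: secreted MCP-1 protein quantified by ELISA in culture supernatant.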 To be noted: primary human HUVEC with PBMC; actives raise or lower the signal. In a few lines: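 LPS-stimulated HUVEC/PBMC co-culture; chemical, 24 h; MCP-1 by ELISA; bidirectional fit vs DMSO; cytotoxicity via SRB (0.1% stain, 10% TCA fix, 560 nm) in parallel wells.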

Read-out in experiment [15]: Vascular cell adhesion molecule 1 (VCAM1), VCAM1 (gene 7412)
Put plainly: BSK_hDFCGF_VCAM1: BioMAP Diversity Plus: hDFCGF Assay for Vascular cell adhesion molecule 1 (VCAM1) Biomarker Activity (AID 2283065). The settings on record: primary human foreskin fibroblasts; actives raise or lower the signal. The method, boiled down: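 Cells are dosed, cultured for 24 h, then VCAM-1 is quantified by ELISA; signal increases and decreases are both fitted relative to DMSO.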

Read-out in experiment [16]: E-selectin (Homo sapiens) (UniProt P16581)
Kind of experiment: BSK_LPS_Eselectin: BioMAP Diversity Plus: LPS Assay for Eselectin Biomarker Activity (AID 2283077). The settings on record: primary human HUVEC with PBMC; actives raise or lower the signal. In a few lines:
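Signal of E-selectin, detected by ELISA, served as the endpoint; cells were umbilical vein endothelium with PBMC, read 24 h after treatment. DMSO defined baseline, and both increases and decreases were fitted.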

Read-out in experiment [17]: Interferon-gamma inducible Protein 10 (IP10), CXCL10 (gene 3627)
Put plainly: BSK_KF3CT_IP10: BioMAP Diversity Plus: KF3CT Assay for Interferon-gamma inducible Protein 10 (IP10) Biomarker Activity (AID 2283068). The settings on record: primary human keratinocytes with fibroblasts; actives raise or lower the signal. In a few lines: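 Human keratinocyte plus foreskin fibroblast primary co-culture exposed to test chemical for 24 h; IP-10 measured by ELISA. Concentration-response fitted bidirectionally against DMSO control as baseline.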

By AC50 is commonly meant the concentration at which the activity in the assay is half-maximal.

Each structure is given as a SMILES string. Calls of active or inactive are those of the source. The calls were made as follows: active = hit-call score of the fitted dose curve at least 0.9, where 1 is the maximum; inactive = score below 0.9.

E-selectin (Homo sapiens), sequence (P16581 whole entry, looked up): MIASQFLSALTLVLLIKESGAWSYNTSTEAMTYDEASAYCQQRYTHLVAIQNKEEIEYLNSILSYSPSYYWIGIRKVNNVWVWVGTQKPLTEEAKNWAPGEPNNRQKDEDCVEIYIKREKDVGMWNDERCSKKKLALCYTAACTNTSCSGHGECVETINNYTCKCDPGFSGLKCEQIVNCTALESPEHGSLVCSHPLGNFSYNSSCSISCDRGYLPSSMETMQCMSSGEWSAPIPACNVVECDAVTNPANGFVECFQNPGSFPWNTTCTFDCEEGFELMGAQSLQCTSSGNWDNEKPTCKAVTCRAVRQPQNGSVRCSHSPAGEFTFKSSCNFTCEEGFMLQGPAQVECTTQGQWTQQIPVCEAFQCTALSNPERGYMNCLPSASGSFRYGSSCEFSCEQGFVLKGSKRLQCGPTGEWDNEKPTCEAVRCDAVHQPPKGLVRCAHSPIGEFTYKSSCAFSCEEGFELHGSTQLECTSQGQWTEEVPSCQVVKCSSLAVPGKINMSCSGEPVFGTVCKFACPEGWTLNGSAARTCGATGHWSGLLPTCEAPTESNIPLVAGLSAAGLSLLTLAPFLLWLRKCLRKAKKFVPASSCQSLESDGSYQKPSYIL

`O=C1OC(=O)C2C3C=CC(C3)C12` (centres undefined): the result in experiment [1], in experiment [2], in experiment [3], in experiment [4], in [5] and in experiment [6] was inactive. Besides, the outcome is “inactive” in experiment [7]; “inactive” in [8]; “inactive” in [9]; “inactive” in experiment [10]; “inactive” with CD40, CD40 (gene 958); “inactive” in experiment [11]. Moreover, the outcome in experiment [12], in experiment [13] and in [14] was inactive.
`CCn1nc(Cc2ccccc2)cc1C1CCN(C[C@H]2C[C@H](N(C)[C@@H](C(=O)O)C(C)C)C[C@@H]2c2cccc(F)c2)CC1`: the result in experiment [1], in experiment [2], in [15], in experiment [3], in experiment [4] and in [6] was inactive. The outcome in experiment [7] was “inactive”; in experiment [8], “inactive”; in experiment [9], “inactive”; in experiment [10] it was “inactive”; in the experiment with CD40, CD40 (gene 958), “inactive”; in experiment [16], “inactive”. In addition, the outcome in [11], in [12], in experiment [13] and in [14] was inactive.
Turning to `C[C@](N)(Cc1ccc(O)c(O)c1)C(=O)O`, the outcome in experiment [1], in experiment [3], in experiment [4], in experiment [17], in [5] and in [6] was inactive. For the same compound, the outcome in [7] is “inactive”; in [8], “inactive”; in [9], “inactive”; in [10] it was “inactive”; in the experiment with CD40, CD40 (gene 958), “inactive”; in [16] it was “inactive”. Besides, the outcome in experiment [11], in [12], in experiment [13] and in experiment [14] was inactive. Also, the AC50 in experiment [2] is 20 µM (active).
Take `CCc1cc(SCc2sc(-c3ccc(C(F)(F)F)cc3)nc2CN2CCN(c3ccc(OC)cc3)CC2)ccc1OCC(=O)O`: the AC50 in [1] was 2.53 µM (active); in experiment [2] it was 3.38 µM (active); in experiment [3], 3.17 µM (active); in experiment [4], 7.27 µM (active); in experiment [17], 3.58 µM (active); in experiment [6], 7.25 µM (active). Further, the AC50 in experiment [7] was 4.39 µM (active); in [8], 4.26 µM (active); in [9], 4.08 µM (active); in [10], 5.22 µM (active); in the experiment with CD40, CD40 (gene 958) it was 6.6 µM (active); in experiment [11] it was 33.6 µM (active). Also, the values for the AC50 in [12], in experiment [13] and in experiment [14] were 13.4 µM (active), 30.6 µM (active) and 12.3 µM (active), respectively.
On to `Cc1ccc(C)c(O)c1`, for which the result in experiment [1], in experiment [2], in [3], in experiment [4], in [17] and in [5] was inactive. Besides, the outcome in [6] is “inactive”; in experiment [7], “inactive”; in experiment [8], “inactive”; in experiment [9], “inactive”; in [10], “inactive”; in the experiment with CD40, CD40 (gene 958), “inactive”. For the same compound, the outcome in experiment [11], in experiment [12], in [13] and in [14] was inactive.

The record behind these values is PubChem BioAssay (EPA / NIEHS).
